Results on 13 compounds are retold here after PubChem BioAssay (NCI).

Common to all, as to assay: NCI-60 one-dose screen, 48 h (100 = growth as untreated, 0 = no growth, -100 = all killed)
In experiment [1] the test system is NCI/ADR-RES ovarian. The following applies: 10 µM.
Experiment [2] has as its system T-47D breast. The following applies: 10 µM.
For experiment [3], the system named is BT-549 breast. The settings on record: 10 µM.
Experiment [4] deals with MDA-MB-435 melanoma. The following applies: 10 µM.
The test system of experiment [5] is SW-620 colon. The settings on record: 10 µM.
For experiment [6], the system named is MCF7 breast. The following applies: 10 µM unless noted.
The subject of experiment [7] is HCT-116 colon. The following applies: 10 µM.
For experiment [8], the system named is HCC-2998 colon. The following applies: 10 µM.
The test system of experiment [9] is KM12 colon. The settings on record: 10 µM.

Values joined by “and” are separate entries in the source; they are usually repeats but may differ in a detail not shown here. Equal entries are not always repeated. This is part of a sample that, as a whole, favours compounds with a hit. Of some 83,000 tested, about 20% had one in any assay.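 How to read the values: 0–100, growth inhibition (40 = 60% inhibited); 0, no net growth; -100 to 0, cell death (-40 = 40% of starting cells died; -100 = all dead).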 Active and inactive are the calls of the source. The calls were made as follows: active = growth percent below 10; inactive = the rest.

For `[Cl][Hg][c]1ccc(Cl)s1`, the growth is 57.1% (inactive) in experiment [1]; -68.5% (active) in [2]; 14.2% (inactive) in experiment [3]; 4.96% (active) in experiment [4]; -26.9% (active) in experiment [5]; -37.1% (active) in experiment [6]. Moreover, the results for the growth in experiment [7], in [8] and in [9] were 15.8% (inactive), 111% (inactive) and 91.1% (inactive), respectively.

Turning to `[O-][n+]1ccccc1S`, the growth is 37% (inactive) in experiment [1]; 53.4% (inactive) in experiment [2]; 93.5% (inactive) in experiment [3]; 53.8% (inactive) in experiment [4]; 42% (inactive) in experiment [5]; 25.3% (inactive) in experiment [6]. For the same compound, the values for the growth in [7], in [8] and in [9] were -9.38% (active), 76.7% (inactive) and 46.5% (inactive), respectively.

Turning to `C=C1C(=O)O[C@@H]2C[C@@H](C)[C@@H]3C=CC(=O)[C@@]3(C)[C@@H](O)[C@H]12`, the growth in experiment [1] is 12.9% (inactive); in experiment [2], -58.1% (active); in experiment [3], -85.1% (active); in [4], -88.2% (active); in experiment [5], -30.5% (active); in [6], -4.11% (active). The growth in experiment [7] is -93.5% (active); in experiment [8] it was -97.7% (active); in experiment [9], -84.3% (active).

As to `COC12C(COC(N)=O)C3=C(C(=O)C(C)=C(N)C3=O)N1CC1C2N1C` (configuration not stated), the growth in experiment [1] was 66.9% (inactive); in experiment [2], 52.8% (inactive); in experiment [3] it was 60% (inactive); in [4], 68.6% (inactive); in experiment [5] it was 36.8% (inactive); in experiment [6] it was 27.5% (inactive). The growth in [7] is 44.3% (inactive); in [8], -4.28% (active); in [9] it was 64.2% (inactive).

Take `O=S(=O)(F)c1ccc(Cl)cc1`: the growth is 109% (inactive) in experiment [1]; 105% (inactive) in [2]; 112% (inactive) in experiment [3]; 108% (inactive) in experiment [4]; 100% (inactive) in [5]; 102% (inactive) in experiment [6]. In addition, the results for the growth in experiment [7], in experiment [8] and in experiment [9] were 106% (inactive), 83.2% (inactive) and 104% (inactive), respectively.

On to `CC(=O)Nc1c2sscc-2n(C)c1=O`, for which the growth in experiment [1] was -94.8% (active); in [2], -87.4% (active); in experiment [3], -96.4% (active); in [4], -93.7% (active); in experiment [5], -99% (active); in [6], -60.9% (active). Further, the growth in experiment [7], in experiment [8] and in experiment [9] was -100% (active) throughout.

As for `CN(CCCl)c1ccc(/C=C/C2=[N+](C)c3ccccc3C2(C)C)cc1`, the growth in [1] was 105% (inactive); in experiment [2], 29.3% (inactive); in [3], 20.7% (inactive); in experiment [4] it was 12% (inactive); in experiment [5], 19.8% (inactive); in experiment [6], 14.9% (inactive). Moreover, the figures for the growth in experiment [7], in [8] and in experiment [9] were 7.48% (active), 26% (inactive) and 12.6% (inactive), respectively.

In the case of `CC/C(=C/c1ccc(OC)cc1)[N+](=O)[O-]`, the growth is 30.3% (inactive) in [1]; -43.7% (active) in [2]; -34.5% (active) in experiment [3]; 15.1% (inactive) in experiment [4]; -76.8% (active) in experiment [5]; -41.5% (active) in experiment [6]. Further, the results for the growth in experiment [7], in [8] and in [9] were -81.3% (active), 85.1% (inactive) and 33.8% (inactive), respectively.

Consider `O=[N+]([O-])/C=C/c1ccc([N+](=O)[O-])cc1`, for which the growth is 78.7% (inactive) and 85.8% (inactive) in experiment [1]; 48.7% (inactive) and 57.1% (inactive) in [2]; -75.2% (active) and 88.7% (inactive) in experiment [3]; -48.9% (active) and 81.1% (inactive) in experiment [4]; -72.6% (active) and 12.2% (inactive) in experiment [5]; -14.5% (active) and 23.1% (inactive) in experiment [6]. Further, the growth in experiment [7] is -93% (active) and 48.4% (inactive); in experiment [8], -91% (active) and 98.9% (inactive); in experiment [9], -54.2% (active) and 99.7% (inactive).

`Oc1c(Cl)cc(Cl)c2ccccc12.[Cu+2]`: the growth in experiment [1] is 91.9% (inactive); in experiment [2] it was 82.9% (inactive); in experiment [3], 106% (inactive); in experiment [4] it was -83.4% (active); in experiment [5], 88.3% (inactive); in [6], 74.3% (inactive). Moreover, the growth in experiment [7] is 71.8% (inactive); in [8] it was 86% (inactive); in [9] it was 98.9% (inactive).

Take `O=[N+]([O-])c1ccc(N(CCO)CCO)c2c1no[n+]2[O-]`: the growth is 18.3% (inactive) in experiment [1]; -14.9% (active) in experiment [2]; -61.3% (active) in experiment [3]; 2.88% (active) in experiment [4]; 0.768% (active) in experiment [5]; 6.05% (active) in [6]. Further, the growth in [7] was -68.3% (active); in [8], -46.9% (active); in [9], -40.1% (active).

With `O=[N+]([O-])c1cc[n+]([O-])c2ccccc12`, the growth in experiment [1] was -55.1% (active); in experiment [2], -20.5% (active); in experiment [3], -65.9% (active); in experiment [4], -70.7% (active); in experiment [5], -69.3% (active); in experiment [6], -16.7% (active). For the same compound, the growth in experiment [7] was -71.2% (active); in [8], -94.5% (active); in [9] it was -89.5% (active).

Take `CN(C)CC1(N)C(=O)NC(=O)NC1=O`: the growth in experiment [1] was 107% (inactive); in experiment [2] it was 89.4% (inactive); in experiment [3] it was 111% (inactive); in experiment [4], 103% (inactive); in [5] it was 106% (inactive); in [6] it was 90.9% (inactive). Moreover, the growth in experiment [7] is 92.9% (inactive); in experiment [8] it was 99.4% (inactive); in experiment [9] it was 101% (inactive).
